Screening results as filed in PubChem BioAssay.
ATXN2 expr inh: inhibitors of ATXN2 expression. AID 1745845. Potency, µM (highest dose often 57 µM), usual class: inhibitors. 360,000 compounds, 0.72% hits. HEK-293 ATXN2-luciferase reporter, luminescence, 24 h; also: nearly all actives have a fitted effect of over 55% in size
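ATXN2-luciferase reporter cells (luciferase flanked by upstream and downstream ATXN2 gene portions) were treated 24 h at 37 °C with compounds at up to 57 uM. SteadyGlo luminescence gave expression; GF-AFC fluorescence gave viability.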
S2 tox: viability counter-screen for ATXN expression inhibitors | 400,000 compounds, 0.49% hits | Potency, µM (series often up to 56.7 µM), actives largely listed as cytotoxic | S2 cells (HEK-293 line with an ATXN2-luciferase reporter) viability, CellTiter-Fluor protease fluorescence, 24 h; also: nearly all actives have a fitted effect of over 40% in size
KB-3-1 tox: kills parental KB-3-1 adenocarcinoma cells | KB-3-1 viability, CellTiter-Glo ATP luminescence, 72 h | Potency, µM (top dose mostly 46.1 µM), usual class: cytotoxic | 400,000 compounds, 1.4% hits | AID 1347075; also: nearly all actives have a fitted effect of over 60% in size
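Screening of KB-3-1 cells (DMEM, 10% FBS, phenol-red free) ran from lowest to highest compound concentration; after 72 h at 37 °C viability was read luminescently and curves fitted.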
KB-V1 MDR tox: KB-V1 MDR subline cytotoxicity; 400,000 compounds, 3.4% hits; KB-V1 MDR cells viability, CellTiter-Glo, 72 h; Potency, µM (doses to about 46.1 µM), hits mostly cytotoxic; AID 1347076; also: nearly all actives have a fitted effect of over 60% in size
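KB-V1 cells (P-gp-expressing MDR subline of KB-3-1) in phenol-red-free DMEM with 10% FBS were exposed to library compounds over a concentration series for 72 h at 37 degrees C. Viability read by CellTiter-Glo luminescence; concentration-effect curves fitted after normalization.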
HT1080 IDH1KD tx: kills HT-1080 cells with IDH1 knockdown | Potency, µM (top dose mostly 46.1 µM), hits mostly cytotoxic | 360,000 compounds, 2% hits | HT-1080 IDH1 knockdown viability, ATP luminescence, 48 h
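% activity derives from luminescence (CellTiter-Glo), normalised to DMSO and no-cell wells. HT-1080-IDH1KD cells, 750/well, had 48 h compound exposure at 37 °C.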
HT1080-NT tox: kills 2HG-producing HT-1080-NT fibrosarcoma cells; HT-1080-NT fibrosarcoma viability, CellTiter-Glo ATP luminescence, 48 h; Potency, µM (highest dose often 46.1 µM), actives largely listed as cytotoxic; 360,000 compounds, 1.6% hits;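 also: NT is the 2HG producing partner of a matched IDH1 knockdown line; nearly all actives have a fitted effect of over 55% in size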
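HT-1080-NT; 750 cells/well; 5% FBS RPMI; 48 h compound, 37 degrees C; CellTiter-Glo luminescence; curve fitting and curve-class assignment.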
Each line names hits and unclear results; the compound was inactive in the other large screens; ! = not confirmed by another sample. A selection: hits, their analogues and other compounds. The true share with any hit is near 6.2%. Calls follow the shape of the dose curve; as a rule, active = well fitted curve in the direction sought with a large enough effect; inconclusive = small, poorly fitted or top-dose-only effect, or another doubt; inactive = no such curve, though single readings can be large; an effect the other way counts as inactive or inconclusive.

Oc1ccc(-c2n[nH]c(C(F)(F)F)c2-c2ccccc2)c(O)c1	KB-3-1 tox inconclusive, KB-V1 MDR tox inconclusive, HT1080 IDH1KD tx 10.3µM
O=C(CN1C(=O)c2ccccc2S1(=O)=O)NC1CCCCCC1	KB-V1 MDR tox inconclusive, HT1080-NT tox inconclusive
C[C@H](CO)N1C[C@H](C)[C@@H](CN(C)S(=O)(=O)c2ccccc2C#N)OCc2cnnn2CCCC1=O	none
COC(=O)C1=C(C)NC(C)=C(C(=O)OC)C1c1ccc(-c2cccc(Cl)c2Cl)o1	KB-V1 MDR tox 16.4µM
N#Cc1cc(C#N)c(SCC(=O)N2CC(=O)Nc3ccccc32)nc1N	KB-3-1 tox inconclusive, HT1080 IDH1KD tx inconclusive (no result: ATXN2 expr inh)
CCOc1ccc(-c2cc(C(=O)N3CCN(C)CC3)c3ccccc3n2)cc1	none
O=C(c1[nH]ncc1-c1ccccc1)C1CO1 (centres undefined)	HT1080 IDH1KD tx inconclusive, HT1080-NT tox inconclusive
CCCCC[C@@H](C)N1C[C@H](COCc2ccccc2)Oc2cc(N3CCC[C@H]3COC)ccc2S1(=O)=O	KB-V1 MDR tox inconclusive
Cc1[nH]c2ccccc2c1/C=C/c1nc2ccccc2c(=O)n1CCO	KB-3-1 tox 12µM, KB-V1 MDR tox 12µM, HT1080-NT tox inconclusive (no result: S2 tox)
N#Cc1cccc(NC(=O)CCNS(=O)(=O)c2ccc3c(c2)CCN3C(=O)C2CC2)c1	KB-V1 MDR tox inconclusive (no result: HT1080 IDH1KD tx, HT1080-NT tox)
CC1=C(C(=O)OCC2CCCO2)C(c2cccc(C(F)(F)F)c2)C2=C(CC(c3ccco3)CC2=O)N1 (centres undefined)	KB-3-1 tox 16µM, KB-V1 MDR tox inconclusive, HT1080 IDH1KD tx inconclusive (no result: ATXN2 expr inh, S2 tox)
CCOc1ccccc1NC1=CC(=O)CC(c2ccccc2)C1 (centres undefined)	S2 tox inconclusive, KB-V1 MDR tox inconclusive, HT1080 IDH1KD tx 13µM, HT1080-NT tox inconclusive
N#CC(C#N)=C(Nc1ccc(F)cc1)SCc1cccc(F)c1	ATXN2 expr inh inconclusive, KB-3-1 tox 16.4µM, KB-V1 MDR tox inconclusive, HT1080 IDH1KD tx inconclusive, HT1080-NT tox inconclusive
COc1ccc(Cl)cc1C(=O)NCCN(C)C	none
COc1cc(N2C(=O)CSC23C(=O)N(Cc2ccc(C)cc2)c2ccccc23)cc(OC)c1OC (centres undefined)	KB-V1 MDR tox inconclusive (no result: HT1080 IDH1KD tx, HT1080-NT tox)
COc1cccc(NC(=O)Nc2ccc(C(C)(C)C)cc2)c1	S2 tox inconclusive, KB-3-1 tox inconclusive, HT1080 IDH1KD tx inconclusive, HT1080-NT tox 16µM
c1ccc(Nc2nc(-c3ccncc3)nc3ccccc23)cc1	none
Clc1ccc(SCc2cc(N3CCOCC3)nc(-c3ccccn3)n2)cc1	ATXN2 expr inh 6.31µM, S2 tox inconclusive, KB-3-1 tox inconclusive, KB-V1 MDR tox inconclusive
COCCCC/C(=N\OCCN)c1ccc(C(F)(F)F)cc1	ATXN2 expr inh 16µM!, S2 tox inconclusive, KB-3-1 tox inconclusive, KB-V1 MDR tox inconclusive, HT1080 IDH1KD tx 18µM!, HT1080-NT tox inconclusive
CN(Cc1ccccc1)S(=O)(=O)c1ccc(NC(=O)C2CCCO2)cc1 (centres undefined)	none
O=C(c1ccncc1)c1ccc(N2CCN(C3CC(=O)N(Cc4cccs4)C3=O)CC2)cc1 (centres undefined)	KB-3-1 tox inconclusive, HT1080-NT tox 11.6µM (no result: ATXN2 expr inh)
COc1cc(OC)c(OC)cc1/C=N/NC(=O)c1ccc(=O)n(C)c1	none
COc1ccc(Nc2nc(C(=O)NCc3ccco3)cs2)cc1	KB-3-1 tox 16µM, KB-V1 MDR tox 16µM (no result: ATXN2 expr inh)
Cc1ccc(CNC(=O)c2ccc(Cn3c(SCc4ccc(F)cc4)nc4cccnc43)cc2)o1	none (no result: ATXN2 expr inh, S2 tox, HT1080 IDH1KD tx, HT1080-NT tox)
O=C(CCS(=O)(=O)c1cccc2nonc12)Nc1c(F)cccc1F	none (no result: HT1080 IDH1KD tx, HT1080-NT tox)
COc1c(Cl)cc(C(=O)O)cc1Cl	none
Cc1cc(C)nc(Nc2nc(C(N)Cc3ccc(C(F)(F)F)cc3)cs2)n1 (centres undefined)	S2 tox inconclusive, KB-3-1 tox inconclusive, KB-V1 MDR tox inconclusive, HT1080 IDH1KD tx inconclusive, HT1080-NT tox inconclusive
N#CC1=C(SCC(=O)Nc2ccccc2)NC(=O)CC1c1ccco1 (centres undefined)	KB-3-1 tox inconclusive, KB-V1 MDR tox 15µM, HT1080 IDH1KD tx inconclusive, HT1080-NT tox 14µM
CNc1nc(N/N=C/c2cc3c(cc2[N+](=O)[O-])OCO3)nc(Nc2ccccc2)n1	S2 tox 28µM, KB-V1 MDR tox 16µM, HT1080 IDH1KD tx inconclusive, HT1080-NT tox inconclusive (no result: ATXN2 expr inh)
Clc1nc(Nc2ccc(N3CCOCC3)cc2)c2ccccc2n1	KB-V1 MDR tox inconclusive
CCn1c(COc2cccc(OC)c2)nnc1SCC(=O)Nc1cc(OC)ccc1OC	KB-V1 MDR tox inconclusive
COc1ccccc1N1CCN(C(=O)CN(c2ccccc2OC)S(=O)(=O)c2ccccc2)CC1	KB-V1 MDR tox 23.1µM
CCOC(=O)c1c(-c2cccs2)csc1NC(=O)c1ccncc1	ATXN2 expr inh inconclusive
CCCc1cnc(Nc2nc(C(N)Cc3ccc(C(F)(F)F)cc3)cs2)nc1 (centres undefined)	KB-3-1 tox inconclusive, KB-V1 MDR tox inconclusive, HT1080 IDH1KD tx inconclusive, HT1080-NT tox 16µM (no result: S2 tox)
COc1cc2c(cc1NC(=O)C(Cl)Cl)-c1ccc(NC(=O)C(Cl)Cl)cc1C2	KB-3-1 tox inconclusive, KB-V1 MDR tox 15µM, HT1080 IDH1KD tx 13µM, HT1080-NT tox inconclusive (no result: S2 tox)
COc1cccc(/C=N/NC(=O)C(=O)N/N=C/c2cccc(OC)c2OC)c1OC	HT1080 IDH1KD tx 23µM, HT1080-NT tox inconclusive
CCCNC(=O)c1ccccc1NC(=O)c1ccccc1N(C)S(=O)(=O)c1ccccc1	KB-3-1 tox inconclusive, KB-V1 MDR tox 9.2µM
CCCCCn1c(SCC(=O)OCC)nc2cc(C(=O)N3CCC(C(N)=O)CC3)ccc2c1=O	none
O=C(N/N=C\c1ccc(Sc2ccccn2)o1)c1cccc(Br)c1	KB-V1 MDR tox 23µM
COc1ccc(CCNC(=O)C2CCN(S(=O)(=O)N3CCC(C)CC3)CC2)cc1OC	KB-3-1 tox inconclusive, KB-V1 MDR tox 21µM
COC(=O)C1=C(C)NC(C)=C(C(=O)OC)C1c1ccc(-c2cc(Cl)ccc2Cl)o1	S2 tox inconclusive, HT1080 IDH1KD tx inconclusive
CCOC(=O)C1=C(CN2CCN(c3cccc(Cl)c3)CC2)NC(=O)NC1c1ccc(Cl)cc1 (centres undefined)	none (no result: HT1080 IDH1KD tx, HT1080-NT tox)
Cc1c(C(=O)NCc2ccc3c(c2)OCCO3)sc(=O)n1Cc1ccc(S(=O)(=O)N(C)C)cc1	KB-3-1 tox inconclusive, KB-V1 MDR tox 9.2µM, HT1080 IDH1KD tx inconclusive
